# Reference: PubChem BioAssay AID720629 (Broad Institute, 2013)
# Results filed as inconclusive are left out. Activity calls are given as the source filed them. The rule behind the calls is not given here.
# Test: SNB-75 cell apoptosis via caspase 3/7 – caspase 3/7 luminescence, several timepoints, dry powder, mechanism study for HRAS target identification, late-stage follow-up (AID 720629)
# Details: max activity: measured here: caspase 3/7, timepoint 1, at 0.0003 µM, stronger effect = higher value unless noted
SMILES,max activity,outcome
CCC(=O)N(c1ccc(OC)c(Cl)c1)C(C(=O)NCCc1ccccc1)c1cccs1 (centres undefined),"-24.1% [measured here: caspase 3/7, timepoint 1, at 0.0001 µM, stronger effect = higher value]",inactive
C#CCCCC(=O)NCCOCCOCCOc1ccc(N(C(=O)CCl)C(C(=O)NCCc2ccccc2)c2cccs2)cc1Cl (centres undefined),-28.3%,inactive
